The structures appear in SMILES notation. Counter-ions that a name gives are not always drawn. A number with no mark means an inactive call.

One test relates to primary human airway basal cells (HBEC, luciferase-transduced). In words: proliferation (luciferase bioluminescence) Z score relative to plate mean; higher = more proliferation / more cells, active = 1.96 or more. The note with it: donor: 1; 0.5 µM; library: ENZO Libraries; 4 days. On the procedure:
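Primary human bronchial epithelial (airway basal) cells from two donors, lentivirally transduced with pHIV-Luc-ZsGreen, were seeded at 2000 cells/well in 384-well plates in FAD medium with ENZO or Prestwick library compounds and cultured for 4 days. Luciferin was then added and bioluminescence was read as a measure of cell number. Relative light units were converted to Z scores against the plate, and the mean of triplicate wells is reported.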
For `CC(C)n1cnc2c(NCc3ccccc3)nc(NCCO)nc21` [N9-isopropyl-olomoucine], the proliferation was -0.31.
Same read-out and setting: the figure for `O=C1Nc2ccccc2/C1=C1/Nc2ccccc2C1=O` [Indirubin] is -0.759; for `Cc1ccc(C(=O)c2cc(/C=C/C(=O)NO)n(C)c2)cc1` it is -0.0732.
On to `Cc1ccc(S(=O)(=O)N[C@@H](Cc2ccccc2)C(=O)CCl)cc1`, for which the proliferation was -0.621.
As to `Cc1cc2ncc(-c3ccccc3)nc2cc1C`, the proliferation was 5.22 (active).
Consider `NC(=O)c1cccnc1` [Nicotinamide], for which the proliferation was 0.0934.
Turning to `Cn1cnc2c(NCc3ccccc3)nc(NCCO)nc21` [Olomoucine], the proliferation is 0.166.
For `CC(NC(=O)c1ccccc1/N=C/c1c(O)ccc2ccccc12)c1ccccc1` (centres undefined) [Sirtinol], the proliferation is -0.129.
Consider `O=c1cc(-c2ccc(O)cc2)oc2cc(O)cc(O)c12` [Apigenin], for which the proliferation is 0.308.
With `COc1cc(/C=C(\C#N)C(N)=O)cc(CSc2nc3ccccc3s2)c1O`, the proliferation is -0.428.
For `CN(C)CCCn1cc(C2=C(c3c[nH]c4ccccc34)C(=O)NC2=O)c2ccccc21`, the proliferation is 2.64 (active).
Same read-out and setting: the value for `COCc1cc(O)c(O)c(O)c1-c1c(COC)cc(O)c(O)c1O` was -0.578.
As to `COC(=O)C[C@H](NC(=O)[C@H](C)NC(=O)[C@@H](NC(=O)OCc1ccccc1)C(C)C)C(=O)CF`, the proliferation was -0.208.
With `O=C1Nc2ccc([N+](=O)[O-])cc2C1=O` [5-Nitroisatin], the proliferation is 0.112.
Take `NC(=O)c1cccc(-c2cccc(OC(=O)NC3CCCCC3)c2)c1`: the proliferation is 0.0752.
In the case of `N#C/C(=C\c1ccc(O)c(O)c1)C(=O)Nc1ccccc1`, the proliferation was 0.183.
Regarding `CC(C)C[C@H](NP(=O)(O)O[C@@H]1O[C@@H](C)[C@H](O)[C@@H](O)[C@H]1O)C(=O)N[C@@H](Cc1c[nH]c2ccccc12)C(=O)O` [Phosphoramidon], the proliferation was -0.109.
The same measure, in the same setting: the figure for `N#CC(=Cc1ccc2[nH]ccc2c1)C(N)=C(C#N)C#N` is 0.0615.
Regarding `O=C(O[C@@H]1Cc2c(O)cc(O)cc2O[C@@H]1c1cc(O)c(O)c(O)c1)c1cc(O)c(O)c(O)c1` [Epigallocatechin gallate], the proliferation was 0.183.
`CN(C)c1ccc(/C=C2/C(=O)Nc3ccccc32)cc1`: the proliferation is -0.0148.
With `O=c1c(-c2ccc(O)cc2)coc2cc(O)ccc12` [Daidzein], the proliferation was 0.207.
Still for that read-out and setting: the value for `CCOC(=O)c1ccc(OC(=O)CCCCCNC(=N)N)cc1` [Gabexate mesylate] was -0.301.

Still in this test, the particulars now being: donor: 1; 5 µM; library: ENZO Libraries; 4 days.
Turning to `CC(C)n1cnc2c(NCc3ccccc3)nc(NCCO)nc21` [N9-isopropyl-olomoucine], the proliferation was -0.285.
With `O=C1Nc2ccccc2/C1=C1/Nc2ccccc2C1=O` [Indirubin], the proliferation is -1.2.
For `Cc1ccc(C(=O)c2cc(/C=C/C(=O)NO)n(C)c2)cc1`, the proliferation was -0.0538.
With `Cc1ccc(S(=O)(=O)N[C@@H](Cc2ccccc2)C(=O)CCl)cc1`, the proliferation is -0.67.
For `Cc1cc2ncc(-c3ccccc3)nc2cc1C`, the proliferation was 2.1 (active).
As for `NC(=O)c1cccnc1` [Nicotinamide], the proliferation was 0.119.
On the same count and under the same terms, the figure for `Cn1cnc2c(NCc3ccccc3)nc(NCCO)nc21` [Olomoucine] is -0.244; for `CC(NC(=O)c1ccccc1/N=C/c1c(O)ccc2ccccc12)c1ccccc1` (centres undefined) [Sirtinol] it is -0.361.
Turning to `O=c1cc(-c2ccc(O)cc2)oc2cc(O)cc(O)c12` [Apigenin], the proliferation is 3.23 (active).
Regarding `COc1cc(/C=C(\C#N)C(N)=O)cc(CSc2nc3ccccc3s2)c1O`, the proliferation was -0.258.
For the molecule `CN(C)CCCn1cc(C2=C(c3c[nH]c4ccccc34)C(=O)NC2=O)c2ccccc21`, the proliferation is -0.932.
Take `COCc1cc(O)c(O)c(O)c1-c1c(COC)cc(O)c(O)c1O`: the proliferation is -0.416.
In the case of `COC(=O)C[C@H](NC(=O)[C@H](C)NC(=O)[C@@H](NC(=O)OCc1ccccc1)C(C)C)C(=O)CF`, the proliferation is -0.0506.
Take `O=C1Nc2ccc([N+](=O)[O-])cc2C1=O` [5-Nitroisatin]: the proliferation is -0.27.
On the same count and under the same terms, the value for `NC(=O)c1cccc(-c2cccc(OC(=O)NC3CCCCC3)c2)c1` was 0.55; that for `N#C/C(=C\c1ccc(O)c(O)c1)C(=O)Nc1ccccc1` was 0.06.
With `CC(C)C[C@H](NP(=O)(O)O[C@@H]1O[C@@H](C)[C@H](O)[C@@H](O)[C@H]1O)C(=O)N[C@@H](Cc1c[nH]c2ccccc12)C(=O)O` [Phosphoramidon], the proliferation is 0.079.
Still for that read-out and setting: the figure for `N#CC(=Cc1ccc2[nH]ccc2c1)C(N)=C(C#N)C#N` is -0.386; for `O=C(O[C@@H]1Cc2c(O)cc(O)cc2O[C@@H]1c1cc(O)c(O)c(O)c1)c1cc(O)c(O)c(O)c1` [Epigallocatechin gallate] it is -0.177; for `CN(C)c1ccc(/C=C2/C(=O)Nc3ccccc32)cc1` it is 1.43.
As to `O=c1c(-c2ccc(O)cc2)coc2cc(O)ccc12` [Daidzein], the proliferation is 1.72.
On the same count and under the same terms, the figure for `CCOC(=O)c1ccc(OC(=O)CCCCCNC(=N)N)cc1` [Gabexate mesylate] is 0.0316.

The values above are taken from the supplement of paper PMC12045047.
